Consider 25 molecules from PubChem BioAssay (EPA / NIEHS).

Test [1] deals with Transcription factor E2F1 (Homo sapiens) (UniProt Q01094). Kind of test: ATG_E2F_CIS: Attagene CIS-FACTORIAL HepG2 Assay for human E2F Transcription Factor 1 (AID 2282935). The following applies: HepG2 Attagene cis-reporter, E2F reporter RNA transcripts; actives raise or lower the signal. Summed up:
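Cis-element reporter mRNA induction in transiently transfected HepG2, 24 h exposure. Activity fitted in both directions relative to DMSO negative control.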

The nature of test [2]: ATG_E_Box_CIS: Attagene CIS-FACTORIAL HepG2 Assay for human Enhancer Box (E-box) (AID 2282936). The following applies: HepG2 E-box cis-reporter transcription, actives raise or lower the signal. Summed up:
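Cells: HepG2 (human liver), transient MRTU transfection. Exposure 24 h. RNA → oligo(dT) RT → PCR → 6-FAM label → HpaI → CE. Activity fitted both directions relative to DMSO.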

Test [3] in a line: ATG_M_61_CIS: Attagene CIS-FACTORIAL HepG2 Assay for M61 Transcription Factor (Internal Marker) (AID 2282937). The following applies: HepG2 Attagene CIS-FACTORIAL M61 internal marker reporter; actives raise or lower the signal. In short, it runs like this: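 Multiplexed reporter mRNA assay, HepG2 human hepatoma cells, 24 h treatment. Signal: FAM-labelled, HpaI-digested RT-PCR fragments by CE. Fit: bidirectional, baseline DMSO.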

A short description of test [4]: ATG_EGR_CIS: Attagene CIS-FACTORIAL HepG2 Assay for human Early Growth Response 1 (EGR1) (AID 2282938). The following applies: HepG2 Attagene CIS-FACTORIAL EGR reporter mRNA; actives raise or lower the signal. Summed up:
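Multiplexed cis-reporter system in human hepatoma HepG2 cells, transiently transfected. Cells are dosed for 24 h; reporter transcripts are amplified, fluorescently tagged and sized by capillary electrophoresis, with DMSO as negative control.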

Test [5] can be described thus: ATG_M_19_CIS: Attagene CIS-FACTORIAL HepG2 Assay for M19 Transcription Factor (Internal Marker) (AID 2282939). The following applies: HepG2 Attagene CIS-FACTORIAL M19 internal marker reporter; actives raise or lower the signal. In short, it runs like this:
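Internal marker readout, fitted in both directions against DMSO, from HepG2 cells carrying transfected cis-element reporter constructs; RT-PCR and capillary electrophoresis of reporter mRNA after 24 h exposure.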

Test [6] is described as follows: ATG_ERE_CIS: Attagene CIS-FACTORIAL HepG2 Assay for Estrogen Response Element (ERE) (AID 2282940). The following applies: HepG2 ERE cis-reporter, Attagene RNA transcript; actives raise or lower the signal. Summed up: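 After 24 h compound treatment, RNA from transfected HepG2 cells was reverse-transcribed, reporter cDNA PCR-amplified, FAM-labelled, HpaI-cut and resolved by capillary electrophoresis. ERE-driven cis reporter transcripts reflect endogenous factors; gain or loss scored against DMSO.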

Test [7] in a line: ATG_Ets_CIS: Attagene CIS-FACTORIAL HepG2 Assay for human Erythroblast Transformation Specific (ETS) (AID 2282941). The following applies: HepG2 ETS cis-reporter transcription, actives raise or lower the signal. In short, it runs like this: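 Steps: transfect HepG2 with multiple reporter units; treat compound 24 h; isolate RNA, DNase-treat, reverse-transcribe; PCR-amplify, label with 6-FAM, digest with HpaI; separate by capillary electrophoresis. Activity fitted both directions versus DMSO.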

For test [8], the target named is Hepatocyte nuclear factor 3-beta (Homo sapiens) (UniProt Q9Y261). As to the kind of experiment: ATG_FoxA2_CIS: Attagene CIS-FACTORIAL HepG2 Assay for human Forkhead box A2 (FOXA2) (AID 2282942). The following applies: HepG2 cis-reporter transcription factor activity, 24 h; actives raise or lower the signal. In short, it runs like this:
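Multiplexed cis-element reporter assay in transiently transfected HepG2. Twenty-four hours post-dosing, RNA was reverse-transcribed, amplified, FAM-labelled, HpaI-digested and separated by CE. Activity gain or loss relative to DMSO.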

Test [9] can be described thus: ATG_FoxO_CIS: Attagene CIS-FACTORIAL HepG2 Assay for human Forkhead box O (FoxO) (AID 2282943). To be noted: HepG2 Attagene cis-reporter, FoxO element, mRNA; actives raise or lower the signal. Summed up: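 Endogenous transcription factor activity read from multiplexed cis-promoter reporter transcripts in transiently transfected HepG2, 24 h after dosing. Reporter RNA measured via RT-PCR plus capillary electrophoresis of FAM-labeled products; gain or loss relative to DMSO.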

Test [10] in a line: ATG_GATA_CIS: Attagene CIS-FACTORIAL HepG2 Assay for human GATA Binding Protein (AID 2282944). To be noted: HepG2 GATA cis-element reporter, Attagene multiplex mRNA; actives raise or lower the signal. Summed up:
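Reporter transcripts from a GATA cis-regulated unit, among multiplexed reporters in transfected HepG2 cells, were measured by RT-PCR with capillary electrophoresis after 24 h dosing. Induction or loss scored relative to DMSO.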

Active and inactive are the calls of the source. Rule for the calls: active = hit-call score of the fitted dose curve at least 0.9, where 1 is the maximum; inactive = score below 0.9.

Chain of Transcription factor E2F1 (Homo sapiens) (Q01094 whole entry, looked up): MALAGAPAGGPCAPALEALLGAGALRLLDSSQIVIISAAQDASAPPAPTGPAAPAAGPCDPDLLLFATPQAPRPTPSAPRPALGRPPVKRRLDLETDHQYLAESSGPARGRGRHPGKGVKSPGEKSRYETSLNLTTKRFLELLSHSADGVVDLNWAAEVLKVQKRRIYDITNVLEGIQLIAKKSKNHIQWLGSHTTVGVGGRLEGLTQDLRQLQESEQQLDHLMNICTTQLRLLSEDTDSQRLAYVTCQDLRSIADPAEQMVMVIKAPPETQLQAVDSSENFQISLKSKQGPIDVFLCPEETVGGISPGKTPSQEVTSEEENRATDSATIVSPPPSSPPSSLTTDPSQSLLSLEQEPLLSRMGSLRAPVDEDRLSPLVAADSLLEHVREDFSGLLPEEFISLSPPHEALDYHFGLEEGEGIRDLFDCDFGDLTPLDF
Chain of Hepatocyte nuclear factor 3-beta (Homo sapiens) (Q9Y261 whole entry, looked up): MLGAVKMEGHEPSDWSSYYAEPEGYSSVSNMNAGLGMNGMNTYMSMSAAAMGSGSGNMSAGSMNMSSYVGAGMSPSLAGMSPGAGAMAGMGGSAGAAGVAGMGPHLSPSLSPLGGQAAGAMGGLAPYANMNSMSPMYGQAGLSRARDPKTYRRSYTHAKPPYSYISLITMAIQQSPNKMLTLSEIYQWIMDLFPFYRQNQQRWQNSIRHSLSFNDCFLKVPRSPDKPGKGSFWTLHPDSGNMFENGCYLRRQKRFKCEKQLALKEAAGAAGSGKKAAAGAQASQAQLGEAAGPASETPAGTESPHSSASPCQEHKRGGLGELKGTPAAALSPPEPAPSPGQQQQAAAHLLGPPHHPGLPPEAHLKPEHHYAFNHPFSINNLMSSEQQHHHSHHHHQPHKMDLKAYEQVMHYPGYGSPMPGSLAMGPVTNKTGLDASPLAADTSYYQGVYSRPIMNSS

For the molecule `CCN1CCCC1=O`, the molecule was called inactive in [1], in test [2], in [3], in [4], in [5] and in test [6]. Moreover, the result in test [7], in test [8], in test [9] and in [10] was inactive.

On to `Cc1c(Cl)cccc1Cl`, for which the outcome in test [1], in test [2], in [3], in test [4], in test [5] and in test [6] was inactive. The molecule was classed as inactive in test [7], in test [8], in test [9] and in test [10].

Regarding `CCC(C)(O)CCCC(C)C` (stereo not given), the call in test [1], in [2], in [3], in test [4], in test [5] and in [6] was inactive. The call in test [7], in test [8], in test [9] and in test [10] was inactive.

In the case of `CO[Si](CCCS)(OC)OC`, the molecule was called inactive in [1], in test [2], in [3], in test [4], in [5] and in test [7]. For the same molecule, the molecule was called inactive in test [8], in [9] and in test [10]. In addition, in [6], the AC50 was 68.7 µM (active).

In the case of `CCCC/C=C/C=C\C=O`, the molecule was called inactive in test [1], in test [2], in [3], in test [5], in test [6] and in [7]. Besides, the molecule was called inactive in test [8], in test [9] and in [10]. Moreover, in test [4], the AC50 was 100 µM (active).

For `CC=C(C)C(C)=O`, the result in test [1], in test [2], in test [3], in [4], in test [5] and in [6] was inactive. For the same molecule, the result in test [7], in [8], in test [9] and in test [10] was inactive.

Consider `NNS(=O)(=O)c1ccc(Oc2ccc(S(=O)(=O)NN)cc2)cc1`, for which the call in test [1], in [2], in test [3], in test [4], in [5] and in test [6] was inactive. The result in test [7], in [8], in test [9] and in [10] was inactive.

Regarding `CCCCCCCO`, the molecule was called inactive in [1], in [2], in [3], in [4], in test [5] and in [7]. Also, the molecule was called inactive in test [8], in [9] and in [10]. The concentration at half-maximal activity (AC50) in [6] was 30 µM (active).

In the case of `CCC(C)C(=O)OC` (stereo not given), the molecule was classed as inactive in [1], in test [2], in test [3], in test [4], in [5] and in [6]. Also, the call in test [7], in test [8], in [9] and in [10] was inactive.

In the case of `CC=C(C)C=CC=C(C)C`, the molecule was called inactive in [1], in test [2], in [3], in test [4], in test [5] and in [6]. In addition, the call in test [7], in [8], in test [9] and in [10] was inactive.

`Nc1ccc(C(=O)O)cc1`: the result in test [1], in test [2], in test [3], in test [4], in [5] and in test [6] was inactive. Besides, the molecule was called inactive in [7], in test [8], in test [9] and in test [10].

Consider `c1ccc2sc(SSN3CCOCC3)nc2c1`, for which the call in test [1], in [2], in [3], in test [5], in [6] and in test [7] was inactive. In addition, the molecule was called inactive in test [8] and in test [10]. Further, the half-maximal activity concentration (AC50) in [4] is 100 µM (active); in test [9] it was 158 µM (active).

With `CCCCCCCCCCCCCCCCCCOS(=O)(=O)O`, the molecule was called inactive in test [1], in [2], in [4], in test [7], in test [9] and in test [10]. The AC50 in test [3] was 54.7 µM (active); in test [5], 52.5 µM (active); in test [6], 26.8 µM (active); in [8] it was 56.7 µM (active).

`COC(=O)CC(C)CCC=C(C)C` (stereo not given): the molecule was called inactive in test [1], in test [2], in test [3], in test [4], in test [5] and in test [6]. For the same molecule, the molecule was called inactive in test [7], in [8], in test [9] and in [10].

Turning to `CCOC(=O)c1ccc(C)cc1`, the result in test [1], in test [2], in [3], in [4], in test [5] and in test [6] was inactive. Further, the result in test [7], in test [8], in test [9] and in [10] was inactive.

For the molecule `[Cl][Eu]([Cl])[Cl]`, the molecule was classed as inactive in test [1], in test [2], in test [3], in [4], in test [5] and in test [7]. For the same molecule, the molecule was called inactive in test [8], in test [9] and in test [10]. Besides, the AC50 in test [6] was 51.6 µM (active).

As to `CC1CC(=O)CC(C)(C)C1` (stereo not given), the call in test [1], in [2], in [3], in [4], in [5] and in test [6] was inactive. The call in [7], in test [8], in test [9] and in test [10] was inactive.

In the case of `CCN1CN(CC)CN(CC)C1`, the molecule was called inactive in [1], in test [2], in test [3], in test [4], in test [5] and in test [6]. The outcome in test [8], in test [9] and in test [10] was inactive. Besides, the concentration at half-maximal activity (AC50) in test [7] is 175 µM (active).

As for `Cc1ccc([N+](=O)[O-])cc1N`, the call in [1], in test [2], in test [3], in test [4], in test [5] and in test [6] was inactive. Further, the call in test [7], in test [8], in test [9] and in test [10] was inactive.

With `c1ccc2cnccc2c1`, the molecule was classed as inactive in test [1], in test [2], in test [3], in test [4], in test [5] and in [6]. Further, the result in test [7], in test [8], in [9] and in test [10] was inactive.

On to `CCc1cccc(C)c1N`, for which the result in [1], in [2], in test [3], in test [4], in test [5] and in [6] was inactive. For the same molecule, the call in test [7], in test [8], in [9] and in test [10] was inactive.

With `CCCCNS(=O)(=O)c1ccc(C)cc1`, the call in test [1], in [2], in test [3], in test [4], in [5] and in [6] was inactive. The outcome in test [7], in test [8], in test [9] and in [10] was inactive.

For `CC(CCC(=O)O)(c1ccc(O)cc1)c1ccc(O)cc1`, the call in test [1], in [2], in test [3], in test [4], in test [5] and in test [7] was inactive. Further, the outcome in test [8], in test [9] and in test [10] was inactive. In addition, the AC50 in test [6] was 50.4 µM (active).

As for `C=CC(=O)OCCCCCCCCCC`, the result in [1], in [2], in test [3], in test [4], in [5] and in test [6] was inactive. Moreover, the molecule was called inactive in [7], in test [8], in test [9] and in test [10].

With `C=CC(=O)OCC(C)OCC(C)OCC(C)OC(=O)C=C` (stereo not given), the molecule was classed as inactive in test [1], in [3], in test [5], in test [6], in test [8] and in [10]. In addition, the AC50 was 68.6 µM (active) in test [2], 79.7 µM (active) in [4], 60.1 µM (active) in test [7] and 100 µM (active) in test [9].

For orientation: AC50 means the midpoint of the concentration-response curve, whichever way the signal moves.
